Here are results for seven compounds from PubChem BioAssay (Tox21).

Where “and” joins values, the source holds several entries; their conditions need not be identical. Identical values can stand only once. Inconclusive results are not listed. More than one record can exist for a structure, and the calls need not agree. Calls of active or inactive are those of the source. Unless noted, the call rests on the fitted dose curve; in most records, active means well fitted curve in the direction sought with a large enough effect in the repeat runs; inconclusive means weak or mixed curves; inactive means no such curve, though single readings can be large; an effect the other way counts as inactive or inconclusive.

Assay [1] addresses Thyrotropin receptor (Homo sapiens) (UniProt P16473). Put plainly: qHTS assay to identify small molecule agonists of the thyroid stimulating hormone receptor (TSHR) signaling pathway (AID 1224843; calls by dose curve; further: nearly all actives have a fitted effect of over 45% in size). The essentials: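 TSHR-HEK293 cells in agonist mode, 30 min room-temperature step, then cAMP measured by competitive HTRF (cAMP-d2 with anti-cAMP cryptate) after 1 h at room temperature. Tested at 15 concentrations in triplicate.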

Assay [2] is described as follows: qHTS assay to identify small molecule agonists of the hypoxia (HIF-1) signaling pathway (AID 1224846; active means well fitted activation curve with a large enough effect in the signal ratio in the repeat runs, not every such curve was filed as active; the % refers to the signal ratio). The essentials:
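Measured by blue/green FRET after loading CCF4-AM: beta-lactamase expressed from a hypoxia response element in ME-180 cells. Test agents were delivered in DMSO and left 17 hrs; cells had been plated 5 hrs earlier in low-serum (0.5% dialyzed FBS) medium.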
On the technique in general: Quantitative high-throughput screening tests each substance at several concentrations.

A short description of assay [3]: qHTS assay to identify small molecule antagonists of the estrogen related receptor (ERR) signaling pathway from Tox21 library (AID 1224848). Further: nearly all actives have a fitted effect of over 50% in size. Further: potency means the concentration at half of the fitted maximal effect. The essentials: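 ERR reporter cell line (from NTP) seeded 2,000 cells/well, rested 6 h at 37 C/5% CO2, then pin-dosed with compounds in DMSO. After 18 h at 37 C, ONE-Glo added; luminescence read after 30 min at room temperature.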

The nature of assay [4]: qHTS assay to identify small molecule agonists of the estrogen related receptor (ERR) signaling pathway from Tox21 library (AID 1224849; calls by dose curve; further: nearly all actives have a fitted effect of over 15% in size). Conditions: ERR reporter cell line, ONE-Glo luciferase, 18 h; at 92.4 µM (top of the series). The essentials: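 We plated ERR reporter cells, waited 6 h, added compounds in DMSO by pin tool and incubated them 18 h at 37 C. ONE-Glo was then added and luminescence read after 30 min.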

Assay [5] in a line: qHTS RealTime-Glo MT Cell Viability Assay in HepG2 cells - 24 hour (AID 1224867). Further: nearly all actives have a fitted effect of over 50% in size. The essentials:
(§1)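 Cells + NanoLuc/prosubstrate dispensed (600 cells/well) → 5 h at 37 C/5% CO2 → compounds in DMSO transferred → 40 h incubation at 37 C, luminescence read at 0, 8, 16, 24, 32, 40 h.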

Assay [6] is described as follows: qHTS RealTime-Glo MT Cell Viability Assay in HEK293 cells - 32 hour (AID 1224868). Further: nearly all actives have a fitted effect of over 50% in size. Further: potency means the concentration at half of the fitted maximal effect. The essentials: (§2)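 Tox21 10K qHTS, HEK293, 600 cells/well, RealTime-Glo reagent co-dispensed with cells; 5 h preincubation, compound by pintool, 37 C, luminescence at 0–40 h.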
The nature of assay [7]: A CellTox Green Cytotoxicity Assay to monitor cytotoxicity in HEK293 cells - 0 hour (AID 1224869). Further: nearly all actives have a fitted effect of over 50% in size. The essentials: (§3)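 Each value comes from one timepoint of a single continuous run in which HEK293 cells with CellTox Green were exposed to compound for up to 40 h at 37 C, dye fluorescence rising with cell death.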
Assay [8] is described as follows: qHTS RealTime-Glo MT Cell Viability Assay in HepG2 cells - 40 hour (AID 1224870). Further: nearly all actives have a fitted effect of over 50% in size. The essentials:
(§4)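 HepG2 cells (600/well) mixed with RealTime-Glo MT reagent, settled 5 h at 37 C/5% CO2 before compound addition. Nonlytic NanoLuc luminescence from viable-cell prosubstrate reduction read repeatedly during 40 h treatment at 37 C.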

A short description of assay [9]: A CellTox Green Cytotoxicity Assay to monitor cytotoxicity in HEK293 cells - 40 hour (AID 1224871). Further: nearly all actives have a fitted effect of over 45% in size. The essentials: as §3
A short description of assay [10]: qHTS RealTime-Glo MT Cell Viability Assay in HEK293 cells - 16 hour (AID 1224872). Further: nearly all actives have a fitted effect of over 50% in size. Further: potency means the concentration at half of the fitted maximal effect. The essentials:
as §2

Assay [11] can be described thus: qHTS RealTime-Glo MT Cell Viability Assay in HepG2 cells - 8 hour (AID 1224873). Further: nearly all actives have a fitted effect of over 55% in size. The essentials: as §4
The nature of assay [12]: A CellTox Green Cytotoxicity Assay to monitor cytotoxicity in HEK293 cells - 24 hour (AID 1224875). Further: nearly all actives have a fitted effect of over 45% in size. The essentials:
as §3

A short description of assay [13]: A CellTox Green Cytotoxicity Assay to monitor cytotoxicity in HepG2 cells - 16 hour (AID 1224876). Further: nearly all actives have a fitted effect of over 45% in size. The essentials:
(§5)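 Continuous culture of HepG2 cells with a membrane-impermeant DNA dye; rising fluorescence marks dead cells. Compound exposure lasted up to 40 h at 37 C, with reads every 8 h from 0 h.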

Assay [14] in a line: qHTS RealTime-Glo MT Cell Viability Assay in HepG2 cells - 32 hour (AID 1224877). Further: nearly all actives have a fitted effect of over 55% in size. The essentials:
as §1

Assay [15] can be described thus: A CellTox Green Cytotoxicity Assay to monitor cytotoxicity in HepG2 cells - 24 hour (AID 1224878). Further: nearly all actives have a fitted effect of over 45% in size. The essentials:
as §5

Assay [16] is described as follows: A CellTox Green Cytotoxicity Assay to monitor cytotoxicity in HepG2 cells - 40 hour (AID 1224879). Further: nearly all actives have a fitted effect of over 40% in size. Further: potency means the concentration at half of the fitted maximal effect. The essentials:
as §5

The nature of assay [17]: qHTS RealTime-Glo MT Cell Viability Assay in HEK293 cells - 40 hour (AID 1224874). Further: nearly all actives have a fitted effect of over 50% in size. Further: potency means the concentration at half of the fitted maximal effect. The conditions noted are these: RealTime-Glo luminescence; max response: stronger effect = lower value. The essentials: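 qHTS format; HEK293 cells with NanoLuc/prosubstrate reagent, 37 C/5% CO2 for 5 h pre-dosing; compounds 23 nL in DMSO; luminescence at each time point reflects viable cells.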
Assay [18] is described as follows: qHTS assay to identify small molecule agonists of H2AX (AID 1224845; active means well fitted activation curve with a large enough effect in the signal ratio in the repeat runs, not every such curve was filed as active; the % refers to the signal ratio). The essentials: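 Wild-type CHO-K1 cells, plated overnight, exposed 3hr at 37C to 15 concentrations (0.76% DMSO final). Lysed, then HTRF anti-pH2AX (S139) cryptate and anti-H2AX-d2 antibodies, 24 hr room temperature; 665/620 nm emission read.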
A short description of assay [19]: qHTS assay to identify small molecule agonists of H2AX - cell viability counter screen (AID 1224847; calls by dose curve; further: top concentration of the series differs between compounds; nearly all actives have a fitted effect of over 30% in size). The essentials: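 After overnight plating of 1000 CHO-K1 cells per well, a 15-concentration compound series was applied for 3 hr at 37C. Luminescence from CellTiter-Glo, read following 30 min at room temperature, reflected cell viability.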
The nature of assay [20]: qHTS assay to identify small molecule agonists of the hypoxia (HIF-1) signaling pathway - cell viability counter screen (AID 1224844; calls by dose curve; further: nearly all actives have a fitted effect of over 50% in size). The essentials:
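Luminescent ATP content (CellTiter-Glo, 30 min, room temperature) served as the viability measure in HRE-bla ME-180 cells exposed to compounds for 17 hrs in low-serum medium (0.5% dialyzed FBS).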
On the % scale 0 is the no-effect control and ±100 the full control effect.

Sequence of Thyrotropin receptor (Homo sapiens) (P16473 whole entry, looked up): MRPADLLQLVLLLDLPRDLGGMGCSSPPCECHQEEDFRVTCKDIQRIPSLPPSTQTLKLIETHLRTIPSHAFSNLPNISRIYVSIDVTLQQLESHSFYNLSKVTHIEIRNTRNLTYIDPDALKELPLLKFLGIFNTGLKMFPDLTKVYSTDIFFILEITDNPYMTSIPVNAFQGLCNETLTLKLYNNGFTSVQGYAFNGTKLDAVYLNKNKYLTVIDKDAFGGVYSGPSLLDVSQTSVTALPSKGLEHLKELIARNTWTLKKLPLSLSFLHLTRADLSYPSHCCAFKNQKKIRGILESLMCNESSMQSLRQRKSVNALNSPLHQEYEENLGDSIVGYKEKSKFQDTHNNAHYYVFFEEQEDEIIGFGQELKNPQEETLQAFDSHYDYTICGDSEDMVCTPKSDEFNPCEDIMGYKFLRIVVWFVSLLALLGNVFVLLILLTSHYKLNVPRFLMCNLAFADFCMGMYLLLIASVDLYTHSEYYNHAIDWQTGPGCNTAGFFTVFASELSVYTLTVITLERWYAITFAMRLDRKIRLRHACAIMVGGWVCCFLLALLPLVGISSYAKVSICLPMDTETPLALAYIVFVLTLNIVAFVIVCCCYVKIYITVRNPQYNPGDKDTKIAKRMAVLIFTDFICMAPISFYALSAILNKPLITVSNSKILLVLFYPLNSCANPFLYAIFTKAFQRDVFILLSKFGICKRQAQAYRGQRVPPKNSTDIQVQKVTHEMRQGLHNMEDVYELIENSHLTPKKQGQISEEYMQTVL

Regarding `CCCCC(CC)COC(=O)Cl` (configuration not stated), the Potency result in [1], in assay [3], in assay [5], in [6], in [7] and in [8] was “inactive” throughout. Also, the Potency result in assay [9], in assay [10], in assay [11], in assay [12], in assay [13] and in assay [14] was “inactive” throughout. In addition, the Potency entry in assay [15] and in assay [16] was “inactive” each time. Besides, in assay [2], the compound was called inactive. Besides, the activity change, positive = activation in assay [4] was 0.183% (inactive) and -0.549% (inactive).
For the compound `COP(=O)(OC)OC`, the Potency result in assay [1], in assay [3], in [5], in [6], in [7] and in assay [8] was “inactive” throughout. In addition, the Potency entry in [9], in [10], in [12], in [13], in assay [14] and in assay [15] was “inactive” in each case. The compound was classed as inactive in [2]. In assay [4], the activity change, positive = activation is -30.8% (inactive) and 3.29% (inactive). Also, in assay [16], the Potency was 19.7 µM (active) and inactive.
Regarding `O=C(O)C(F)(F)C(F)(F)C(F)(F)C(F)(F)C(F)(F)C(F)(F)C(F)(F)F`, the Potency entry in [1], in [5], in assay [6], in assay [7], in [8] and in [9] was “inactive” each time. For the same compound, the Potency result in [10], in assay [11], in assay [12], in [13], in assay [14] and in assay [15] was “inactive” in each case. The Potency entry in assay [16] is “inactive”. Besides, the result in assay [2] was inactive. For the same compound, the max response in assay [17] is -9.47% (inactive) and 7.44% (inactive).
For the compound `CNC(=O)N(C)c1nnc(C(C)(C)C)s1`, the Potency entry in [1], in assay [18], in assay [5], in assay [6], in [7] and in [8] was “inactive” each time. Besides, the Potency entry in assay [10], in [11], in assay [12], in [13], in [14] and in assay [15] was “inactive” each time. The Potency entry in assay [16] was “inactive”. Also, the max response in assay [17] is -13.1% (inactive) and 0.0487% (inactive).
On to `NNC(N)=S`, for which the Potency result in assay [1], in assay [19], in assay [5], in assay [6], in assay [7] and in assay [8] was “inactive” in each case. For the same compound, the Potency entry in assay [10], in assay [11], in assay [12], in assay [13], in [14] and in [15] was “inactive” each time. In addition, the Potency result in assay [16] was “inactive”. The call in [2] was inactive. In addition, in assay [3], the Potency was 16 µM (active) and 61.1 µM (active). In [4], the activity change, positive = activation is -76.7% (inactive) and -56.6% (inactive). Moreover, the max response in [17] is 1.23% (inactive) and 8.52% (inactive).
In the case of `CCOC(=O)C(C)OC(=O)c1cc(Oc2ccc(C(F)(F)F)cc2Cl)ccc1[N+](=O)[O-]` (configuration not stated), the Potency result in assay [20], in assay [18], in assay [19], in assay [5], in [7] and in assay [8] was “inactive” each time. Further, the Potency entry in assay [9], in [12], in [13], in assay [14], in assay [15] and in [16] was “inactive” in each case. In [2], the result was inactive. The Potency is 21.6 µM (active) in assay [3], 30.7 µM (active) in assay [6] and 30.7 µM (active) in assay [10]. Moreover, the activity change, positive = activation in [4] was -45.1% (inactive) and -19.8% (inactive). The max response in assay [17] was -24.2% (inactive).
`CN(C)c1ccc(C(=O)c2ccc(N(C)C)cc2)cc1`: the Potency result in assay [20], in assay [5], in assay [7], in [8], in [12] and in assay [13] was “inactive” in each case. Further, the Potency result in [14] and in assay [15] was “inactive” each time. Besides, the call in [2] was inactive. The Potency is 2.75 µM (active) in assay [6]; 3.47 µM (active) in assay [17]; 5.44 µM (active) and 1.95 µM (active) in [16].
